Experimental findings from PubChem BioAssay AID651965 (National Center for Advancing Translational Sciences (NCATS), 2013) are described below.

Structures are written as SMILES. The campaign covered roughly 340,000 compounds. About 6,400 (1.9%) were called active. Entries that show only a call come without a potency. Not shown: some 4% with an inconclusive outcome. This is one part of a sample in which actives are shown more often than they occur. The call rests on the fitted dose curve; in most records, active means well fitted falling curve with a large enough effect; inconclusive means small, poorly fitted or top-dose-only effect; inactive means no such curve, though single readings can be large or run the other way.

In the assay the target is ATP-dependent Clp protease proteolytic subunit (Bacillus subtilis (strain 168)) (UniProt P80244). The experiment in a line: qHTS Assay for Activators of ClpP. Further: the source files actives as falling curves though it sought activators and does not explain the sign; nearly all actives have a fitted effect of over 65% in size. The settings on record: purified B. subtilis ClpP, FRET peptide cleavage, 20 min; series mostly up to 57.5 µM. An excerpt:
The Clp protease proteolytic subunit (ClpP) is the core unit of the Clp complex belonging to the peptidase family S14 that hydrolyzes protein into small peptides in the presence of ATP and magnesium. It is ubiquitously expressed and is the major protease in bacteria. […] Unlike common antibiotics that simply interfere with the essential enzyme activity, ADEP binding activates the ClpP core in the absence of the regulatory Clp-ATPases leading to uncontrolled proteolysis and eventually cell death. Activators binding to the docking site on ClpP can also block formation of the ClpXP and ClpA/C-P holoenzyme complexes interfering with the normal biological functions of ClpP and thus have the potential to become new anti-microbials.
To identify activators of ClpP, a FRET based quenching reversal assay was developed using a purified B. subtilis ClpP and a decapeptide substrate (FRET-FV). The FRET-FV is tagged with a fluorescent molecule amino benzoic acid (donor) at the N-terminus and a nitrotyrosine quencher (acceptor) at the C-terminus. FRET-FV cleaves upon activation of ClpP with ADEP treatement and reverses the quenching effect of the nitrotyrosine causing an increase in fluorescence emission signal at 430nm. This assay was used to screen the Molecular Libraries Small Molecule Repository (MLSMR).
NIH Molecular Libraries Probe Production Centers Network [MLPCN]
NIH Chemical Genomics Center [NCGC]
Assay Submitter (PI): Michael Maurizi, National Cancer Institute
Two and a half microL/well of purified enzyme solution (final concentrations 10 microg/mL B. subtilis ClpP in 100 mM Tris/HCl pH8, 100 mM KCl, 0.05% low protease BSA, 2.5% glycerol, 0.01% Tween-20 buffer) was dispensed into 1536-well assay plates (Greiner, black solid, medium-binding plates) with Aurora Discovery BioRAPTR Flying Reagent Dispenser (FRD, Beckton-Dickenson). Compound solution (23 nL) was transferred to the assay plate using Kalypsys pin tool equipped with a 1536-pin tool. […] FRET signals at time 0 and after 20 min room temperature incubation were obtained using the PerkinElmer Envision plate reader with 320nm excitation and 430nm emission filters. Delta FRET value (Time 20 - Time 0) was calculated and normalized to the delta FRET value of positive control ADEP (5.8 microM final concentration) and negative control DMSO and no enzyme wells.
A general note: qHTS replaces the single test concentration by a dilution series.
As for `CCc1ccc(C(=O)COC(=O)c2ccco2)cc1`, the Potency result is “inactive”.

`CCc1ccccc1NC(=O)CN1CCN(C(=O)c2cc(C3CC3)nn2-c2ccccc2)CC1`: the Potency entry is “inactive”.

In the case of `C[C@@H]1CN([C@@H](C)CO)C(=O)c2cc(Br)cnc2O[C@H]1CN(C)Cc1ccc(-c2ccccc2)cc1`, the Potency entry was “inactive”.

For the compound `CCOC(=O)N1CCN(CCC(=O)Nc2cc(OC)ccc2OC)CC1`, the Potency result is “inactive”.

Consider `C/C=C/NNC(=O)Cc1ccc(OC)cc1`, for which the Potency entry is “inactive”.

As to `CCc1oc(-c2ccc(OC)cc2)c(C(=O)OCCCCCO)c1C(C)OCCO` (stereo not drawn), the Potency entry was “inactive”.

Regarding `COc1ccc(CCN(Cc2cc3cccc(C)c3[nH]c2=O)C(=O)N2CCCC2)cc1OC`, the Potency result was “inactive”.

`COc1ccc2c(c1)C(=O)Nc1cc(Cl)ccc1N2`: the Potency is 28.2 µM (active).

In the case of `CC(=O)Oc1ccc(Cn2c(C)c(C(=O)NCc3ccc(C#N)cc3)sc2=O)cc1`, the Potency result is “inactive”.

For the compound `COc1ccccc1CNC(=O)c1cc(-c2cc(Cl)ccc2C)n[nH]1`, the Potency entry is “inactive”.

For the compound `CC(C)(C)C1CCC(NC(=O)c2cnn3c2NC(=C2CC2)C=C3C(F)F)CC1` (stereo not drawn), the Potency result was “inactive”.

For `Cc1ccnc(N2CCC(C(=O)NC3CCCCCC3)CC2)n1`, the Potency is 25.1 µM (active).

Take `CN(C)c1ccc(/C=C2\C=Cc3ccccc32)cc1Br`: the Potency entry is “inactive”.

Regarding `Cn1c(NN)nc2sc3c(c2c1=O)CCC3`, the Potency was 11.2 µM (active).

As for `CCOC(=O)c1cc(C(C)C)sc1NC(=O)COC(=O)c1nccnc1N`, the Potency was 20 µM (active).

In the case of `Cc1c(C(=O)CN2CCOCC2)[nH]c2ccccc12`, the Potency result is “inactive”.

Consider `CC1CC(C)CN(c2oc(-c3ccc(OCc4ccc(Cl)cc4)cc3)nc2C#N)C1` (stereo not drawn), for which the Potency result was “inactive”.

Regarding `COc1cc(NC(=O)c2cccs2)ccc1NC(=O)c1ccccc1Cl`, the Potency was 14.1 µM (active).

For `Cc1cc(C(=O)OCC(=O)N2C(C)CCCC2C)c2ccccc2n1` (stereo not drawn), the Potency entry was “inactive”.

Regarding `C[C@@H]1CN([C@@H](C)CO)C(=O)CCCn2nncc2CO[C@H]1CN(C)Cc1ccc(C(F)(F)F)cc1`, the Potency result is “inactive”.

Take `CCCNC(=O)c1cc2c(c(-c3cccc(-c4ccc(C#N)cc4)c3)n1)[C@@H](CCO)N(C(=O)CC)C2`: the Potency result was “inactive”.

For `CCOC(=O)NN1C(=O)c2ccccc2NC1c1ccccc1O` (stereo not drawn), the Potency was 25.1 µM (active).

As for `O=C(OCC(=O)N1CCN(C(=O)c2ccco2)CC1)c1c(Cl)cccc1Cl`, the Potency was 31.6 µM (active).

Consider `CCN1C(=O)[C@H]2[C@@H](c3ccccc3)N[C@]3(CCCN(Cc4ccc(C)cc4)C3=O)[C@H]2C1=O`, for which the Potency entry was “inactive”.

Take `O=C(CSc1n[nH]c(-c2ccccc2)n1)N1CCCCC1`: the Potency result is “inactive”.

Turning to `COc1ccc(-c2cc(C(=O)NCCCN3CCCC3=O)c3ccccc3n2)cc1OC`, the Potency result is “inactive”.

Turning to `COc1ccc(-c2nc(=N)sn2-c2ccccc2)cc1`, the Potency result is “inactive”.

As to `CCOC(=O)c1ccc(COC(=O)CCc2nc(-c3ccccc3)c(-c3ccccc3)o2)cc1`, the Potency is 28.2 µM (active).

For `COc1ccc(CC(=O)Nc2ccc(C(=O)NC(C)(C)C)cc2)cc1`, the Potency result is “inactive”.

On to `CN(O)C(=S)c1ccccc1`, for which the Potency was 11.2 µM (active).

Consider `CCOCCCNc1c(CC)c(C)c(C#N)c2nc3ccccc3n12`, for which the Potency entry is “inactive”.

As for `O=c1[nH][nH]c2c1[C@H](c1ccc(Cl)cc1)O[C@H](CCc1ccccc1)C2`, the Potency result was “inactive”.

Turning to `COc1ccc(CC(N)c2csc(NC(=O)NC(c3ccccc3)c3ccccc3)n2)cc1` (stereo not drawn), the Potency result is “inactive”.

Turning to `O=C1C(Sc2cccc(F)c2)=C[C@@]2(O)CC[C@@H](O)[C@]1(Sc1cccc(F)c1)[C@H]2O`, the Potency entry was “inactive”.

Consider `CCCCOCCCNC(=O)C[C@@H]1C[C@@]2(C(=O)OCC)CCCC=C2N(CCC2=CCCCC2)C1=O`, for which the Potency result is “inactive”.

Take `CN(Cc1ccccc1F)c1cc2c(c3c1ccn3C)C1CCC2O1` (stereo not drawn): the Potency entry was “inactive”.

`CC(C)OC(=O)CC(=O)CC(O)c1cccc([N+](=O)[O-])c1` (stereo not drawn): the Potency entry was “inactive”.

On to `C=CCc1c(C)nc2cc(-c3ccccc3)[nH]n2c1=O`, for which the Potency result was “inactive”.

As to `CC(C)NC(=O)C1(C)CCCCN1Cc1cccc(C(F)(F)F)c1` (stereo not drawn), the Potency result is “inactive”.

In the case of `C[C@H](NC(=O)CC[C@H]1O[C@@H](n2ccc(=O)[nH]c2=O)[C@H](O)[C@@H]1O)c1cccc2ccccc12`, the Potency result is “inactive”.

As for `O=C(CSc1nc2c(cnn2-c2ccc(F)cc2)c(=O)[nH]1)N1CCCCCC1`, the Potency result was “inactive”.

Turning to `CCOC(=O)C1CCCN(C(=O)c2cc(-c3cccs3)oc2C)CC1` (stereo not drawn), the Potency entry was “inactive”.

For the compound `CCNC(=O)N1CCN(S(=O)(=O)c2ccc3c(c2)OCCCO3)CC1`, the Potency entry is “inactive”.

Take `CCN(CC)CCCNC(=O)CCn1nc(-c2ccc(Cl)cc2)ccc1=O`: the Potency result is “inactive”.

`COc1cc(OC)c(/C=C/c2ccnc3ccccc23)c(OC)c1`: the Potency result was “inactive”.

In the case of `CC1=C(C(=O)Nc2ccccc2)C(c2ccc(C)cc2)n2nc(SCc3ccccc3C)nc2N1` (stereo not drawn), the Potency result was “inactive”.

For the compound `CN1C(=O)c2ccc(NC(=O)c3c(F)c(F)c(F)c(F)c3F)cc2C1=O`, the Potency was 31.6 µM (active).

Consider `CS(=O)(=O)N1CCCCC1c1cc(C(=O)NCc2ccccc2)no1` (stereo not drawn), for which the Potency entry is “inactive”.
